# Where “and” joins values, the source holds several entries; their conditions need not be identical. Identical values can stand only once. The whole screen tested about 5,500 compounds, of which about 2,000 (36%) were called active. Roughly 18% stayed inconclusive and do not appear here. Some of the results follow. Unmarked numbers belong to inactive results. Cut-off read from the data, not from the text of the source: active = normalized growth mostly below about 0.91 (no sharp cut-off); inconclusive = no clear call, values can overlap the other calls; inactive = mostly above about 0.92.
# Experiment: chemical genetic growth profiling, strain panel (AID 1159580);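 note: tested at 20 µM; growth read once vehicle control cultures reached saturation at 30 °C; 1 = growth at the plate median or of vehicle wells; lower values mean less growth of the strain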
# Conditions: growth OD
smiles,measurement,setting,value
CN(C)CCCN1c2ccccc2CCc2ccc(Cl)cc21,normalized growth,"S. cerevisiae deletion strains, locus YJR066W, strain TOR1, hits give low values",0.923
same,normalized growth,"S. cerevisiae deletion strains, locus YKL009W, strain mrt4, hits give low values",0.971
same,normalized growth,"S. cerevisiae deletion strains, locus YKL068W, hits give low values",0.991
same,normalized growth,"S. cerevisiae deletion strains, locus YKL085W, strain MDH1 (second series), hits give low values",0.994
same,normalized growth,"S. cerevisiae deletion strains, locus YKL085W, strain MDH1, hits give low values",0.994
same,normalized growth,"S. cerevisiae deletion strains, locus YKL160W, strain elf1, hits give low values",0.993
same,normalized growth,"S. cerevisiae deletion strains, locus YKL190W, strain CNB1, hits give low values",0.953
same,normalized growth,"S. cerevisiae deletion strains, locus YKR001C, strain vps1, hits give low values",0.644 (active)
same,normalized growth,"S. cerevisiae deletion strains, locus YKR026C, strain gcn3, hits give low values",1.01
same,normalized growth,"S. cerevisiae deletion strains, locus YKR091W, strain srl3, hits give low values",1
same,normalized growth,"S. cerevisiae deletion strains, locus YLL001W, strain dnm1, hits give low values",1.01
same,normalized growth,"S. cerevisiae deletion strains, locus YLL026W, hits give low values",0.982
same,normalized growth,"S. cerevisiae deletion strains, locus YLL041C, strain sdh2, hits give low values",1
same,normalized growth,"S. cerevisiae deletion strains, locus YLR027C, strain aat2, hits give low values",0.996
same,normalized growth,"S. cerevisiae deletion strains, locus YLR039C, strain RIC1, hits give low values",1.35 [resistant] (active)
same,normalized growth,"S. cerevisiae deletion strains, locus YLR058C, strain SHM2, hits give low values",0.946
same,normalized growth,"S. cerevisiae deletion strains, locus YLR102C, strain apc9, hits give low values",0.995
same,normalized growth,"S. cerevisiae deletion strains, locus YLR113W, strain HOG1, hits give low values",0.983
same,normalized growth,"S. cerevisiae deletion strains, locus YLR221C, strain rsa3, hits give low values",0.999
same,normalized growth,"S. cerevisiae deletion strains, locus YLR258W, strain gsy2, hits give low values",0.961
same,normalized growth,"S. cerevisiae deletion strains, locus YLR262C, strain YPT6 (second series), hits give low values",1.14
same,normalized growth,"S. cerevisiae deletion strains, locus YLR262C, strain YPT6, hits give low values",1.33
same,normalized growth,"S. cerevisiae deletion strains, locus YLR268W, strain sec22, hits give low values",0.961
same,normalized growth,"S. cerevisiae deletion strains, locus YLR320W, strain mms22, hits give low values",1
same,normalized growth,"S. cerevisiae deletion strains, locus YLR330W, strain CHS5, hits give low values",0.996
same,normalized growth,"S. cerevisiae deletion strains, locus YLR342W, strain FKS1 (second series), hits give low values",0.615 (active)
same,normalized growth,"S. cerevisiae deletion strains, locus YLR342W, strain FKS1, hits give low values",0.998
same,normalized growth,"S. cerevisiae deletion strains, locus YLR357W, strain rsc2, hits give low values",0.974
same,normalized growth,"S. cerevisiae deletion strains, locus YLR370C, strain arc18, hits give low values",0.993
same,normalized growth,"S. cerevisiae deletion strains, locus YLR371W, strain rom2, hits give low values",0.984
same,normalized growth,"S. cerevisiae deletion strains, locus YLR384C, strain iki3, hits give low values",1
same,normalized growth,"S. cerevisiae deletion strains, locus YLR418C, strain cdc73, hits give low values",0.64 (active)
same,normalized growth,"S. cerevisiae deletion strains, locus YML016C, strain PPZ1, hits give low values",0.978
same,normalized growth,"S. cerevisiae deletion strains, locus YML032C, strain rad52, hits give low values",0.967
same,normalized growth,"S. cerevisiae deletion strains, locus YML120C, strain ndi1, hits give low values",0.986
same,normalized growth,"S. cerevisiae deletion strains, locus YML124C, strain tub3, hits give low values",0.989
same,normalized growth,"S. cerevisiae deletion strains, locus YMR058W, strain fet3, hits give low values",0.966
same,normalized growth,"S. cerevisiae deletion strains, locus YMR078C, strain ctf18, hits give low values",0.989
same,normalized growth,"S. cerevisiae deletion strains, locus YMR125W, strain sto1, hits give low values",0.962
same,normalized growth,"S. cerevisiae deletion strains, locus YMR129W, hits give low values",1
same,normalized growth,"S. cerevisiae deletion strains, locus YMR205C, strain PFK2, hits give low values",0.979
same,normalized growth,"S. cerevisiae deletion strains, locus YMR223W, strain ubp8, hits give low values",0.934
same,normalized growth,"S. cerevisiae deletion strains, locus YMR231W, strain pep5, hits give low values",0.999
same,normalized growth,"S. cerevisiae deletion strains, locus YMR263W, strain SAP30, hits give low values",0.892 and 1.04
same,normalized growth,"S. cerevisiae deletion strains, locus YMR307W, strain GAS1, hits give low values",0.726
same,normalized growth,"S. cerevisiae deletion strains, locus YNL067W, strain RPL9B, hits give low values",0.924
same,normalized growth,"S. cerevisiae deletion strains, locus YNL071W, strain lat1, hits give low values",1.01
same,normalized growth,"S. cerevisiae deletion strains, locus YNL175C, strain NOP13, hits give low values",1.07
same,normalized growth,"S. cerevisiae deletion strains, locus YNL183C, strain NPR1, hits give low values",0.934
same,normalized growth,"S. cerevisiae deletion strains, locus YNL209W, strain ssb2, hits give low values",0.926 (active)
same,normalized growth,"S. cerevisiae deletion strains, locus YNL224C, strain SQS1, hits give low values",1.04
same,normalized growth,"S. cerevisiae deletion strains, locus YNL233W, strain BNI4, hits give low values",0.877
same,normalized growth,"S. cerevisiae deletion strains, locus YNL248C, strain rpa49, hits give low values",0.983
same,normalized growth,"S. cerevisiae deletion strains, locus YNL250W, strain rad50, hits give low values",0.996
same,normalized growth,"S. cerevisiae deletion strains, locus YNL271C, strain bni1, hits give low values",0.993
same,normalized growth,"S. cerevisiae deletion strains, locus YNL298W, strain CLA4, hits give low values",0.999
same,normalized growth,"S. cerevisiae deletion strains, locus YNL307C, strain MCK1, hits give low values",0.961
same,normalized growth,"S. cerevisiae deletion strains, locus YNL322C, strain KRE1 (second series), hits give low values",1.01
same,normalized growth,"S. cerevisiae deletion strains, locus YNL322C, strain KRE1, hits give low values",0.988 and 0.981
same,normalized growth,"S. cerevisiae deletion strains, locus YNR049C, strain mso1, hits give low values",1.01
same,normalized growth,"S. cerevisiae deletion strains, locus YNR052C, strain pop2, hits give low values",0.935
same,normalized growth,"S. cerevisiae deletion strains, locus YOL006C, strain TOP1, hits give low values",0.311 (active)
same,normalized growth,"S. cerevisiae deletion strains, locus YOL012C, strain htz1",1.42
same,normalized growth,"S. cerevisiae deletion strains, locus YOL147C, strain pex11, hits give low values",0.989
same,normalized growth,"S. cerevisiae deletion strains, locus YOR001W, strain rrp6, hits give low values",0.982
same,normalized growth,"S. cerevisiae deletion strains, locus YOR061W, strain CKA2, hits give low values",0.847 (active)
same,normalized growth,"S. cerevisiae deletion strains, locus YOR069W, strain VPS5, hits give low values",0.984
same,normalized growth,"S. cerevisiae deletion strains, locus YOR070C, strain gyp1, hits give low values",0.99
same,normalized growth,"S. cerevisiae deletion strains, locus YOR080W, strain dia2, hits give low values",1
same,normalized growth,"S. cerevisiae deletion strains, locus YOR083W, strain WHI5 (second series), hits give low values",1.1
same,normalized growth,"S. cerevisiae deletion strains, locus YOR083W, strain WHI5, hits give low values",0.985
same,normalized growth,"S. cerevisiae deletion strains, locus YOR106W, strain vam3, hits give low values",0.846 (active)
same,normalized growth,"S. cerevisiae deletion strains, locus YOR136W, strain idh2, hits give low values",1.01
same,normalized growth,"S. cerevisiae deletion strains, locus YOR144C, strain elg1, hits give low values",0.991
same,normalized growth,"S. cerevisiae deletion strains, locus YOR184W, strain ser1, hits give low values",0.96
same,normalized growth,"S. cerevisiae deletion strains, locus YOR231W, strain MKK1, hits give low values",0.999
same,normalized growth,"S. cerevisiae deletion strains, locus YOR265W, strain rbl2, hits give low values",1
same,normalized growth,"S. cerevisiae deletion strains, locus YOR270C, strain vph1, hits give low values",0.567 (active)
same,normalized growth,"S. cerevisiae deletion strains, locus YOR290C, strain snf2, hits give low values",0.903
same,normalized growth,"S. cerevisiae deletion strains, locus YOR316C, strain cot1, hits give low values",0.977
same,normalized growth,"S. cerevisiae deletion strains, locus YPL051W, strain arl3, hits give low values",0.989
same,normalized growth,"S. cerevisiae deletion strains, locus YPL078C, strain atp4, hits give low values",0.987
same,normalized growth,"S. cerevisiae deletion strains, locus YPL106C, strain sse1, hits give low values",1.02
same,normalized growth,"S. cerevisiae deletion strains, locus YPL240C, strain hsp82, hits give low values",0.99
same,normalized growth,"S. cerevisiae deletion strains, locus YPL241C, strain CIN2, hits give low values",0.986 and 0.999
same,normalized growth,"S. cerevisiae deletion strains, locus YPL256C, strain CLN2, hits give low values",1.02
same,normalized growth,"S. cerevisiae deletion strains, locus YPR119W, strain clb2, hits give low values",0.993
same,normalized growth,"S. cerevisiae deletion strains, locus YPR141C, strain kar3, hits give low values",0.99
same,normalized growth,"S. cerevisiae deletion strains, locus YPR163C, strain tif3, hits give low values",0.728 (active)
same,normalized growth,"S. cerevisiae deletion strains, locus YPR167C, strain met16, hits give low values",0.986
same,normalized growth,"S. cerevisiae deletion strains, strain wtn01, hits give low values",0.928
same,normalized growth,"S. cerevisiae strains, strain wild type, hits give low values",0.902
